# PubChem BioAssay
# Calls of active or inactive are those of the source. Rule as the data show it, unless noted: active = inhibition above about 80%; inactive = the rest.
# Assays:
# [1] = target: NAD(+) hydrolase SARM1 (Homo sapiens) (UniProt Q6SZW1); test: blocking NAD cleavage by SARM1 SAM-TIR – cell lysate, NAD-Glo luminescence (AID 1508614;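 active = compound whose remaining NAD level is above about 45 nM, limit read from the data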;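 also: higher remaining NAD means stronger inhibition of SARM1 NADase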); settings: SAM-TIR HEK293T lysate NADase, at 1 µM, stronger effect = higher value
# [2] = growth inhibition, single agent or in combination, cell-based, chromothripsis tumors, cisplatin or BGB combos (AID 1671449); settings: LFS_MB_P medulloblastoma cells;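 also: cells exposed for 96 hours; 0% = vehicle DMSO and 100% = killing by high DMSO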
# [3] = growth inhibition, single agent and combos, cell-based, chromothripsis tumors, cisplatin or BGB combos (AID 1671450); settings: HDN33 neuroblastoma cells, stronger effect = higher value;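 also: cells exposed to compound for four days; 0% = vehicle DMSO and 100% = cell killing by high DMSO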
# [4] = growth inhibition, single agents and combos, ICB984, cell-based, cisplatin or BGB combos, synergistic combos for chromothripsis tumors (AID 1671451; call rule not given here;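 also: cells exposed for 96 hours before readout; 0% = vehicle DMSO and 100% = killing by high DMSO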); settings: ICB984 medulloblastoma cells, drug combinations, stronger effect = higher value
# [5] = growth inhibition, single agents and combos, LFS_MB_1R, cell-based, cisplatin or BGB combos, synergistic combos for chromothripsis tumors (AID 1671452); settings: LFS_MB_1R medulloblastoma cells, stronger effect = higher value;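 also: cells exposed for 96 hours before readout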
# [6] = growth inhibition, single agents and combos, HTB85, cell-based, BGB or cisplatin IC20 combos, synergistic combos for chromothripsis tumors (AID 1671453); settings: HTB85 osteosarcoma cells, drug combinations, stronger effect = higher value;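 also: cells exposed for 96 hours before readout; 0% = vehicle DMSO and 100% = high DMSO killing control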
# [7] = growth inhibition, MDA-MB-436, cell-based, BGB or cisplatin combos, synergistic combos for chromothripsis tumors (AID 1671458; call rule not given here;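 also: cells exposed for 96 hours; 0% = vehicle DMSO and 100% = killing by high DMSO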); settings: MDA-MB-436 breast carcinoma growth inhibition, drug combinations, stronger effect = higher value
# [8] = BT084 cell growth, single and combined drugs, ICGC_MB145, cisplatin and BGB IC40 combos (AID 1671461); settings: BT084 medulloblastoma cells, drug combinations, stronger effect = higher value;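 also: cells exposed to drugs for 96 hours; 0% = vehicle DMSO and 100% = high DMSO full killing control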
# [9] = RCMB18 cell growth, single agent and combined, cisplatin and BGB IC40 combos (AID 1671462); settings: RCMB18 medulloblastoma cells, stronger effect = higher value;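 also: cells exposed to compound for four days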
# [10] = CRL1545 cell growth, single agent and combined, cisplatin and BGB IC20 combos (AID 1671464); settings: CRL1545 osteosarcoma cells, stronger effect = higher value;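 also: cells exposed to compound for 96 hours before readout; 0% = vehicle DMSO and 100% = high DMSO killing control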
# [11] = measured here: combination with BGB IC40, at 0.05 µM
# [12] = measured here: with BGB IC20 combination, at 0.5 µM
# [13] = measured here: with cisplatin IC20 combination, at 0.5 µM
# [14] = measured here: combination with cisplatin, at 0.5 µM
# NAD(+) hydrolase SARM1 (Homo sapiens), sequence (Q6SZW1 whole entry, looked up): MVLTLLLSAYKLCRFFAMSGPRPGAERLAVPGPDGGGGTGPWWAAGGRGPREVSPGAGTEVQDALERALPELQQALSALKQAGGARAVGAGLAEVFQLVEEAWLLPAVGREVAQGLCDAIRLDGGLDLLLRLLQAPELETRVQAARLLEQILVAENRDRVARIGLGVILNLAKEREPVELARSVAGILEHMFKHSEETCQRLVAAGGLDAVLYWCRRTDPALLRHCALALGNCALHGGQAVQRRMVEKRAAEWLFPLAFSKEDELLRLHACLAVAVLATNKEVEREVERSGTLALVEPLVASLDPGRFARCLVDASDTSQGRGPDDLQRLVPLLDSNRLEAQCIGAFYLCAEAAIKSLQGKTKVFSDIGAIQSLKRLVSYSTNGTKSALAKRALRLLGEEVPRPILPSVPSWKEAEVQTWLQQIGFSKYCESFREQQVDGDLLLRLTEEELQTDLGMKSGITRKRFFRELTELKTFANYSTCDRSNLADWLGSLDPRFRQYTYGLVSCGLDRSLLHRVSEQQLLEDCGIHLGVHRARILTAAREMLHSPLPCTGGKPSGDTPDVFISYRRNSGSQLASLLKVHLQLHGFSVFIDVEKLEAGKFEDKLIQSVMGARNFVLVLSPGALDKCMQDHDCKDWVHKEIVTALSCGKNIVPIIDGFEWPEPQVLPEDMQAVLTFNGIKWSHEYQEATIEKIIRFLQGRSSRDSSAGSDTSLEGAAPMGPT
structure (smiles),measurement,setting,value
C=CC1=C(C)C2=CC3=NC(=C(CC(=O)O)C4=NC(=C(C)C4=C(O)O)C=c4[nH]c(c(C)c4CC)=CC1=N2)C(CCC(=O)O)C3C (stereo unspecified),remaining NAD,[1],10 nM (inactive)
same,inhibition,"[2]; at 0.5 µM, stronger effect = higher value",-22.2% (inactive)
same,inhibition,"[2]; measured here: combination with BGB IC20, at 0.005 µM",-27.4%
same,inhibition,"[2]; measured here: combination with BGB IC40, at 0.005 µM",-20.4%
same,inhibition,[2]; [11],-7.95%
same,inhibition,"[2]; measured here: combination with cisplatin, at 0.5 µM, stronger effect = higher value",-18.8%
same,inhibition,"[2]; measured here: combination with cisplatin, at 5 µM, stronger effect = higher value",-59.6%
same,inhibition,"[3]; BGB combo, at 5 µM",-5.94%
same,inhibition,[3]; at 0.5 µM,-6.06% (inactive)
same,inhibition,"[3]; cisplatin combo, at 5 µM",3.3%
same,inhibition,[3]; [12],-2.85%
same,inhibition,[3]; [13],8.33%
same,inhibition,"[3]; single agent, at 5 µM",10.4%
same,inhibition,"[4]; BGB IC20 combo, at 0.005 µM",-23.1%
same,inhibition,"[4]; BGB IC40 combo, at 0.005 µM",-25.1%
same,inhibition,"[4]; BGB IC40 combo, at 0.05 µM",-20%
same,inhibition,[4]; at 0.5 µM,-26.5% (inactive)
same,inhibition,"[4]; cisplatin combo, at 0.05 µM",-20%
same,inhibition,"[4]; cisplatin combo, at 0.5 µM",-42.5%
same,inhibition,"[4]; cisplatin combo, at 5 µM",-25.5%
same,inhibition,"[4]; measured here: 5 uM single agent, at 5 µM",5.39%
same,inhibition,[5]; at 0.5 µM,-18.3% (inactive)
same,inhibition,[5]; [11],-22.1%
same,inhibition,[5]; [14],-13.2%
same,inhibition,"[5]; measured here: combination with cisplatin, at 5 µM",-2.96%
same,inhibition,[6]; at 0.5 µM,-16.7% (inactive)
same,inhibition,"[6]; measured here: with BGB IC20, at 0.5 µM",-29.2%
same,inhibition,"[6]; measured here: with BGB IC20, at 5 µM",-11.5%
same,inhibition,"[6]; measured here: with cisplatin IC20, at 0.5 µM",-27.9%
same,inhibition,"[6]; measured here: with cisplatin IC20, at 5 µM",-1.9%
same,inhibition,"[6]; single agent, at 5 µM",1.12%
same,inhibition,[7]; at 0.5 µM,-19% (inactive)
same,inhibition,"[7]; measured here: BGB combination, at 0.5 µM",-19.5%
same,inhibition,"[7]; measured here: BGB combination, at 5 µM",-14.7%
same,inhibition,"[7]; measured here: cisplatin combination, at 0.5 µM",-36.2%
same,inhibition,"[7]; measured here: cisplatin combination, at 5 µM",-11.5%
same,inhibition,[8]; at 0.5 µM,-4.34% (inactive)
same,inhibition,"[8]; cisplatin combination, at 0.5 µM",3.74%
same,inhibition,"[8]; cisplatin combination, at 5 µM",-40.8%
same,inhibition,"[8]; measured here: BGB IC40 combination 0.05 uM, at 0.05 µM",-3.49%
same,inhibition,"[8]; single agent, at 5 µM",-10.5%
same,inhibition,[9]; at 0.5 µM,-15.6% (inactive)
same,inhibition,"[9]; cisplatin combo, at 5 µM",30.7%
same,inhibition,"[9]; measured here: BGB IC40 combination, at 0.05 µM",-38.7%
same,inhibition,[9]; [14],-5.59%
same,inhibition,"[9]; single agent, at 5 µM",-26.5%
same,inhibition,[10]; at 0.5 µM,-23.9% (inactive)
same,inhibition,[10]; [12],2.58%
same,inhibition,[10]; [13],-37.1%
same,inhibition,"[10]; single agent, at 0.05 µM",3.9%
same,inhibition,"[10]; single agent, at 5 µM",17%
